Calls of active or inactive are those of the source. How the source made its calls: active means hit-call score of the fitted dose curve at least 0.9, where 1 is the maximum; inactive means score below 0.9.

Read-out in the assay: Potassium channel subfamily K member 1 (KCNK1), KCNK1 (gene 3775)
Nature of the assay: LTEA_HepaRG_KCNK1: Life Technologies and Expression Analysis (LTEA) Assay for Potassium channel subfamily K member 1 (KCNK1) using HepaRG (AID 2283511). The note with it: mRNA level, 48 h; actives raise or lower the signal. As to the method:
LTEA_HepaRG is a cell based, multiplexed-readout assay that uses HepaRG, a human liver cell line, with measurements taken at 48 hours after chemical dosing on a 96-well plate.LTEA_HepaRG_KCNK1 is one of 102 assay component(s) measured in the LTEA HepaRG cell culture assay. It is a marker of Hyperplasia.Data from the assay component LTEA_HepaRG_KCNK1 was analyzed into 1 endpoint. This assay endpoint, LTEA_HepaRG_KCNK1, was analyzed with bidirectional fitting relative to DMSO as the negative control and baseline of activity. Using a type of inducible reporter, measures of mRNA induction for gain or loss-of-signal activity can be used to understand regulation of transcription factor activity. To generalize the intended target to other relatable targets, this assay endpoint is annotated to the ion channel intended target family, where the subfamily is potassium channel.
A total of 1060 chemcials from the ToxCast library were tested in eight-point concentration-response experiments. Cell culture and cytotoxicity assays were conducted at Thermo Fisher Scientific's Custom Services facility (Madison, WI). A single lot of human HepaRG cells (Thermo Fisher Scientific, Frederick, MD) was used for the cell culture experiments. 96-well format collagen type I coated plates of human HepaRG cells were prepared using established methods. Briefly, cryopreserved HepaRG cells were thawed, plated at a density of approximately 100,000 cells/well in HepaRG Thaw, Plate, and General Purpose media (HPRG770, Thermo Fisher Scientific), and incubated for 48 hours. 0.5% DMSO was selected as vehicle control to balance the requisite need of DMSO in HepaRG cultures to maintain differentiation (for example, baseline metabolism, proportions of hepatocytes vs. cholangiocytes), while enabling further hepatic receptor pathway activation (for example, PXR and CAR) in response to chemical exposure. 48 hours after plating, the culture medium was replaced with HepaRG Serum-Free Incudtion Media. Cells were exposed to each test chemical in duplicate and maintained in CO2 incubators for another 48 hours. Chemical plates were thawed to room temperature and 200x concentrations of treatment groups were prepared. 8-point conentration-reponse curves were made with the highest exposure at 100 uM, followed by half-log dilutions, all in 0.5% DMSO. Each test plate contained variouse controls, induction positive controls (1mM phenobarbital), cytotoxicity positive controls ([…] aflatoxin B1), vehicle controls (0.5% DMSO), and total lysis controls (0.5% DMSO). Cell morphology images were taken using an Essen IncuCyte FLR automated microscope, with six 96-well plates imaged in about 24 minutes. Images were captured and exported and JPEG files. Spent culture media was transfered to black-well plates for the LDH assay, and remaining media was sorted at -80 C for later use. Cells were treated with RLT buffer and frozen until shipped for gene expression analysis. Total RNA was isolated from the cell suspension in 75 uL of Buffer RLT (Qiagen, Germantown, MD 20874) by Quintiles/Expression Analysis (Durham, NC) using a custom isolation procedure. Total RNA from each plate well was transferred to a preamplification plate. Fluidigm's 96.96 Dynamic ArrayTM (Fluidigm, Amsterdam, the Netherlands) technology was used for gene expression analyses by quantitative reverse transcription polymerase chain reaction (qRT-PCR, performed by Quintiles/Expression Analysis, Durham, NC)89. Standard TaqManTM Assays (Applied Biosystems/ThermoFisher Scientific, Foster City, CA) were used to assess the expression of 93 genes selected based on their selectivity and sensitivity to important hepatic receptors known to be modulated by environmental chemicals; importance in human hepatocyte functionality; and hepatotoxicity. […]
Consider `Clc1cccc(Cl)c1Cl`, for which the molecule was classed as inactive.
As for `O=C(O)C1(c2ccc3c(c2)OC[C@H](Cc2ccc(-c4ccccc4)cc2)[C@H]3O)CCCC1`, the entry is “inactive”; as for `Cc1cc(C)cc(C)c1`, “inactive”.
The entry for `CCCCCCCCCCCCc1cccc(S(=O)(=O)O)c1` is “inactive”; for `COc1ccccc1N` it is “inactive”.
The entry for `CC(C)(C)c1ccccc1O` is “inactive”; for `N#Cc1cccnc1` it is “inactive”.
Turning to `Oc1c(Cl)cc(Cl)cc1Cl`, the result was inactive.
The entry for `OCCN(CCO)CCO` is “inactive”; for `CN(C)C(=S)S` it is “inactive”.
As for `Oc1cc(Cl)c(Cl)cc1Cl`, the entry is “inactive”; as for `CC(C)O.CC(C)O.OCCN(CCO)CCO.OCCN(CCO)CCO.[Ti]`, “inactive”; as for `Clc1cccc(Cl)c1`, “inactive”.
The entry for `O=C(N[C@H]1CN2CCC1CC2)c1ccc2c(c1)OCCO2` is “inactive”.

The values above are taken from PubChem BioAssay (EPA / NIEHS).
